Screening results: PubChem, several laboratories
A selection: hits, their analogues and other compounds. The true share with any hit is near 4.7%.
DSG3 Ab inh: inhibitors of pemphigus antibody binding to DSG3, primary screen, biochemical, bead-based, flow cytometry, scFv-GFP | Desmoglein-3 (Homo sapiens), P32926 | 310,000 compounds, 0.48% hits | DSG3-coupled beads, scFv-anti-DSG3-GFP binding; active compounds read low | binding (percent of control), % at 10 µM;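 active means binding more than 3 SD below its plate's average and above zero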;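 further: hits lower antibody fragment binding to DSG3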
KLK7 zymogen act: proKLK7 zymogen activators, primary screen, biochemical, fluorescence intensity; Kallikrein-7 (Homo sapiens), P49862; purified proKLK7, EDANS-DABCYL substrate fluorescence; 100% is mature enzyme control, 0% vehicle; activation, % at 7 µM; 370,000 compounds, 0.9% hits; AID 652039, 2013;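 active means activation above the mean of all tested compounds plus 3 SD, computed per campaign excluding outliers beyond control limits, cut at about 13% in these data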
ADAM17 inh: ADAM17 inhibitors, primary screen, biochemical, QFRET; inhibition, % at 6.95 µM; 370,000 compounds, 0.83% hits; AID 720648, 2013; Disintegrin and metalloproteinase domain-containing protein 17 (Homo sapiens), P78536; recombinant ADAM17, EDANS/DABCYL FRET peptide cleavage;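 active means inhibition above the mean of compounds lying between control limits plus 3 SD, set per campaign, cut at about 8.5% in these data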;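 further: 0% = DMSO-only wells as the low control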
rCAG RNA binder: binders of r(CAG) RNA repeats, primary screen, biochemical, fluorescence | r(CAG) RNA repeat, TO-PRO-1 dye displacement fluorescence | inhibition, % at 3 µM | 370,000 compounds, 1.3% hits | AID 651821, 2012;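 active means inhibition above the plate cutoff, the mean of all test compounds on that plate plus 3 SD, cut at about 35% in these data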;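 further: 0% = DMSO alone and 100% = 100 µM mitoxantrone as full dye displacement; higher means more dye released from RNA so lower well fluorescence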
ADAM10 inh: human ADAM10 inhibitors, primary screen, biochemical, QFRET, HTS; AID 720582, 2013; 370,000 compounds, 0.62% hits; inhibition, % at 7 µM; recombinant ADAM10, EDANS/DABCYL FRET peptide cleavage, 3 h;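 active means inhibition above a per-campaign cutoff equal to the mean of compounds falling between control-based bounds plus 3 SD, cut at about 20% in these data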;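 further: 0% = DMSO wells while the 100% control is not disclosed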
MPTP inh: mitochondrial permeability transition pore inhibitors, primary screen, biochemical, isolated mouse mitochondria, absorbance | Ca2+ swelling absorbance, 30 min | inhibition, % at 10 µM | 360,000 compounds, 1.4% hits | AID 602449, 2012;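 active means inhibition of 50% or more, scaled per plate between neutral and stimulator controls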;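 further: 0% = DMSO wells given calcium and 100% = 1 mM EGTA wells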
Rh123 counter: fluorescence retest of MPTP screen hits in isolated mitochondria, single concentration. 5,000 compounds, 78% hits. inhibition, % at 10 µM. membrane potential, Rhodamine 123 fluorescence. shares compounds with MPTP inh. AID 624504, 2012; in the data active means inhibition above about 22%;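 further: 0% = DMSO vehicle and 100% = positive control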
MPTP abs DR: mitochondrial permeability transition pore inhibitors, dose response, biochemical, absorbance, uHTS hits. shares compounds with MPTP inh. isolated mitochondria swelling. IC50, µM. 780 compounds, 58% hits. AID 651561, 2012; in the data active means IC50 below about 20 µM
MPTP cs DR: fluorescent counter-screen in isolated mitochondria, dose response, counter-screen for MPTP inhibitor project, biochemical, fluorescence, uHTS hits | 780 compounds, 49% hits | isolated mitochondria counterscreen, fluorescence read-out | IC50, µM | shares compounds with MPTP inh | AID 651564, 2012; in the data active means IC50 below about 80 µM
* marks the source's active call; other numbers are inactive results; i = inactive; / = no result shown.

SMILES	DSG3 Ab inh	KLK7 zymogen act	ADAM17 inh	rCAG RNA binder	ADAM10 inh	MPTP inh	Rh123 counter	others
Clc1nc2c(ccc3ccccc32)[nH]1	96	-1	-5	1	-10	6	/
CCOC(=O)c1ccc(N/C=C/C(=O)c2ccc(OC)c(OC)c2)cc1	93	-50	-8	2	-23	-1	/
COc1ccc(N(CC(=O)Nc2ccccc2OC)S(=O)(=O)c2ccccc2)cc1Cl	117	-1	8	7	13	1	/
O=C(CCCCN1CCCCC1)c1ccc2c(c1)Cc1ccccc1-2	97	0	-7	9	-19	95*	81*
Cc1cc2c(NC(=O)Nc3ccc(C(C)(C)C)cc3)cccc2nn1	114	-1	-3	8	0	85*	81*
COC(=O)[C@]12CCCCC=C1N(Cc1cccc3ccccc13)C(=O)[C@H](CC(=O)NCc1ccc(C)o1)C2	/	-1	5	8	14	-3	/
O=C(NCc1ccccc1)C(c1ccco1)N1CCN(CCN2CCOCC2)CC1 (stereo not drawn)	/	0	-3	2	-11	/	/
COC(=O)c1ccc(NC(=O)c2cn(-c3ccccc3)nc2-c2ccncc2)cc1	84	0	-3	10	4	-1	/
Cn1c(=O)c2c(nc(NCc3ccco3)n2C/C=C/c2ccccc2)n(C)c1=O	102	0	-3	0	-6	89*	106*
CCOC(=O)c1sc(NC(=O)CCN2CCN(C)CC2)c(C(=O)OCC)c1C	100	1	-1	-5	0	69*	-6	MPTP abs DR=13*;MPTP cs DR=>80
CCN(CC)CCCNc1ccc(-c2nnc(-c3ccc(OCC(C)C)cc3)o2)cn1	109	-8	i	9	i	91*	-5
O=C(c1ccc2ccccc2c1)C1CCCN(C(=O)c2cccnc2)C1 (stereo not drawn)	106	1	-23	-6	-60	-1	/
CCC[C@@H](CN[C@@H](CNC)[C@H](C)CC)NCC1CCC(C(C)(C)C)CC1 (stereo partly drawn)	109	0	-2	4	2	94*	-22	MPTP abs DR=5.3*
CC(C)[C@H](NC(=O)c1ccc(Cl)c([N+](=O)[O-])c1)C(=O)NCc1ccc(Cl)cc1Cl	100	0	-1	4	-7	86*	93*
COc1ccccc1NS(=O)(=O)c1ccc(-c2cnc(C3CC3)o2)cc1	110	1	-1	2	3	-1	/
CCn1c(COc2ccc3c(c2)OCO3)nnc1SCC(=O)c1ccc(Cl)cc1	64	0	-1	4	0	58*	79*
CC(Cl)=CCn1c(NCCc2ccccc2)nc2c1c(=O)n(C)c(=O)n2C	/	0	-1	3	-9	71*	76*
O=C(Nc1ccc(F)cc1)OCc1cn(Cc2cc(F)ccc2F)nn1	/	0	-2	2	2	/	/
CC[C@H](C)[C@@H](C(=O)NCCCCCCCCCCC(=O)N1CCN(C(=O)OC(C)(C)C)CC1)n1cc(CCCCCNC(=O)OC(C)(C)C)nn1	110	1	1	5	3	87*	22*
O=C(Nc1ccc(Oc2ccc(Cl)cc2)c(Cl)c1)c1cc(I)cc(I)c1O	101	0	-6	11	-11	106*	74*
COc1ccccc1-n1c(SCC(=O)NC(C)(C)C)nc(O)cc1=O	100	0	1	11	-1	1	/
COc1ccc2cc1Oc1ccc(cc1)C[C@H]1c3c(cc4c(c3Oc3cc5c(cc3OC)CCN(C)[C@@H]5C2)OCO4)CCN1C	102	0	-2	12	-5	33	/
O=C(NC(NC(=S)Nc1ccccc1C(=O)O)C(Cl)(Cl)Cl)c1ccccc1 (stereo not drawn)	114	/	/	/	/	6	/
